Reference: the supplement of paper PMC11732987, “Enantioselective OTUD7B fragment discovery through chemoproteomics screening and high-throughput optimisation” (Communications Chemistry, 2025)

What was measured:
Assay in all cases: log2 ratio of Biotin-Ahx-Ub-VS probe labelling (fragment/DMSO); higher = less target engagement (more negative = stronger competition), active = hit call of the paper (q ≤ 0.05, log2 ratio ≤ -1)
Settings in all cases: compound concentration: 200 uM; treatment time: 3 h
[1] = biological target: T1, USP19 (UniProt O94966)
T1 sequence (whole entry): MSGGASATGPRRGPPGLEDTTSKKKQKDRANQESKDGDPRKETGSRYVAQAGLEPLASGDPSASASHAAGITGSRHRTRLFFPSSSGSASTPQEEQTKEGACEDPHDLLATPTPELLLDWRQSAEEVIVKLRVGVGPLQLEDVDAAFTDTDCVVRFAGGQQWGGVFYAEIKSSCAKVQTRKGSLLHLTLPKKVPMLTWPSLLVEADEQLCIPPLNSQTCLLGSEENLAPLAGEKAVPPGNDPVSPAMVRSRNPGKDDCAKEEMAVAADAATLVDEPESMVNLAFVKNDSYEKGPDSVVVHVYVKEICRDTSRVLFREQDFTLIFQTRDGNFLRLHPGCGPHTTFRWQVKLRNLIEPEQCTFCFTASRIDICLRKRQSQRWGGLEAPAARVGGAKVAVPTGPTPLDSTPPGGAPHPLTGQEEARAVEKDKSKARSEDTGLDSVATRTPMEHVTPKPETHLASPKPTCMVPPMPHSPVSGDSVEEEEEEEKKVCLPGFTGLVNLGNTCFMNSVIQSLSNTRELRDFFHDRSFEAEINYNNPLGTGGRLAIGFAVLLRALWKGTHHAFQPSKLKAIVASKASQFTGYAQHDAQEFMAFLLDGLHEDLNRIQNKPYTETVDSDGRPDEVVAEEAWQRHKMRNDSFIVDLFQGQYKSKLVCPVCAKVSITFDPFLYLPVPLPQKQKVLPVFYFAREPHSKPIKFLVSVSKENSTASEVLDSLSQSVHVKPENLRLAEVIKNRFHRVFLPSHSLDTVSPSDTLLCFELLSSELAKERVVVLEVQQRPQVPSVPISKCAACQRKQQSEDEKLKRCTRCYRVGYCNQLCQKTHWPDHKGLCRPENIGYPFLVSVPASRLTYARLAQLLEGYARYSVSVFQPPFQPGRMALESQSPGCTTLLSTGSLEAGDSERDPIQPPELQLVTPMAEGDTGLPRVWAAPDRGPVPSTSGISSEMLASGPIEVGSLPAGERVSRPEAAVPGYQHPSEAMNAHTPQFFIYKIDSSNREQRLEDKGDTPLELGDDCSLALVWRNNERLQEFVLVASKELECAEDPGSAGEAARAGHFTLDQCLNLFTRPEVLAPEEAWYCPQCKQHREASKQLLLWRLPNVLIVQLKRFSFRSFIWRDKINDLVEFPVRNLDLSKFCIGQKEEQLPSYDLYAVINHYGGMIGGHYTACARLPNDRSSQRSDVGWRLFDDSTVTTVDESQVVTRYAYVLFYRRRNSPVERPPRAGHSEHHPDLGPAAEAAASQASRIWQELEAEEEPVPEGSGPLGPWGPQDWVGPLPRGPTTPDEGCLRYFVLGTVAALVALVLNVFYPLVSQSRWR
Procedure, shortened: (§1)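 Each value is an average log2 ratio of fragment to vehicle, tested by unpaired t-test. The underlying Spectronaut label-free quantities were global-median-normalised, and only proteins with ≥2 unique peptides were included. Triplicate HEK293T lysate samples (495 µg) were exposed to fragment at 200 µM or vehicle for 3 h, then to Biotin-Ahx-Ub-VS at 0.5 µM final for 1 h, before NeutrAvidin enrichment of labelled DUBs, LysC and trypsin digestion, and diaPASEF LC-MS/MS.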

[2] = biological target: T2, USP22 (UniProt Q9UPT9)
T2 sequence (whole entry): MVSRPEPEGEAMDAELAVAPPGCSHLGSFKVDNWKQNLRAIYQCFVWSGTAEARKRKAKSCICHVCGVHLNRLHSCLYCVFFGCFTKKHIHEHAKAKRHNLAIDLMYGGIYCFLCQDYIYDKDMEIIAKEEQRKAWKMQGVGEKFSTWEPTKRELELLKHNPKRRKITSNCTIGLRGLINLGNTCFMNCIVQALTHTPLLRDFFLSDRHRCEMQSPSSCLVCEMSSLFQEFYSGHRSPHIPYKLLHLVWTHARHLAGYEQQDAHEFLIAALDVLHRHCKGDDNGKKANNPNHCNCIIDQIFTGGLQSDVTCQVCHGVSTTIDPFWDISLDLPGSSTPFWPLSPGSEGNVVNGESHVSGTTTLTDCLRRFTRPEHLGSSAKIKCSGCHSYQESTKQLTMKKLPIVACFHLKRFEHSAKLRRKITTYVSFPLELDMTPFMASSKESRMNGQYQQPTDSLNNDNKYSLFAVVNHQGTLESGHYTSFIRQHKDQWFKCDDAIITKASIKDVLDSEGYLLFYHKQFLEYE
Procedure, shortened: as §1

[3] = biological target: USP24 (UniProt Q9UPU5)
Procedure, shortened: as §1

[4] = biological target: T3, USP25 (UniProt Q9UHP3)
T3 sequence (whole entry): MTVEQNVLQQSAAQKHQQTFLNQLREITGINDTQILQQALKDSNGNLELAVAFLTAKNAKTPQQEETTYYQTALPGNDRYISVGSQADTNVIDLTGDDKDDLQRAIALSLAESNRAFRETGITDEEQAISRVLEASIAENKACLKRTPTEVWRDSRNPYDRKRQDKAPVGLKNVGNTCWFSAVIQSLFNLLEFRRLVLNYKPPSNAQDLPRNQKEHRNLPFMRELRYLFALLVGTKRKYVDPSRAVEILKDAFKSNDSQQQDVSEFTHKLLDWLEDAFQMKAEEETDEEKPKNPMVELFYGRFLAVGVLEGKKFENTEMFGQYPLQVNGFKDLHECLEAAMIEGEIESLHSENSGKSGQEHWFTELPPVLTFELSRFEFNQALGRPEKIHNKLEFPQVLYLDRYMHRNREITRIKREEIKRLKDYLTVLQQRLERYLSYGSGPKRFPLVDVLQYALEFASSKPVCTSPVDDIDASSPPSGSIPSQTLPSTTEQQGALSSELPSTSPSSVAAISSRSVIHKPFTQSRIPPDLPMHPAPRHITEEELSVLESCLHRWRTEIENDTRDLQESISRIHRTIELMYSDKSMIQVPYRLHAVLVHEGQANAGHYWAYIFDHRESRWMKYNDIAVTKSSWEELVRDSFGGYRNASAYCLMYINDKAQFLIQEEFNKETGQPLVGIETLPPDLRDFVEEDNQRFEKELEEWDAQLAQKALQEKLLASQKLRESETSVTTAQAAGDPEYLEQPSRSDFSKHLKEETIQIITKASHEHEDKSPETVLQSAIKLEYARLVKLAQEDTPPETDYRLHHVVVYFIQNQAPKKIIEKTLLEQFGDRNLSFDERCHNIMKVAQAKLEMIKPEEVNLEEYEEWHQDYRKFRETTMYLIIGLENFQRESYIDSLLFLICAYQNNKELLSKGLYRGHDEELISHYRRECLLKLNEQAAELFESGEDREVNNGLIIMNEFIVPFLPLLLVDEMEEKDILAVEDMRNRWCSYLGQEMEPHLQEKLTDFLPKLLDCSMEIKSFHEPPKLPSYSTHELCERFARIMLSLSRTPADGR
Procedure, shortened: as §1

[5] = biological target: T4, USP28 (UniProt Q96RU2)
T4 sequence (whole entry): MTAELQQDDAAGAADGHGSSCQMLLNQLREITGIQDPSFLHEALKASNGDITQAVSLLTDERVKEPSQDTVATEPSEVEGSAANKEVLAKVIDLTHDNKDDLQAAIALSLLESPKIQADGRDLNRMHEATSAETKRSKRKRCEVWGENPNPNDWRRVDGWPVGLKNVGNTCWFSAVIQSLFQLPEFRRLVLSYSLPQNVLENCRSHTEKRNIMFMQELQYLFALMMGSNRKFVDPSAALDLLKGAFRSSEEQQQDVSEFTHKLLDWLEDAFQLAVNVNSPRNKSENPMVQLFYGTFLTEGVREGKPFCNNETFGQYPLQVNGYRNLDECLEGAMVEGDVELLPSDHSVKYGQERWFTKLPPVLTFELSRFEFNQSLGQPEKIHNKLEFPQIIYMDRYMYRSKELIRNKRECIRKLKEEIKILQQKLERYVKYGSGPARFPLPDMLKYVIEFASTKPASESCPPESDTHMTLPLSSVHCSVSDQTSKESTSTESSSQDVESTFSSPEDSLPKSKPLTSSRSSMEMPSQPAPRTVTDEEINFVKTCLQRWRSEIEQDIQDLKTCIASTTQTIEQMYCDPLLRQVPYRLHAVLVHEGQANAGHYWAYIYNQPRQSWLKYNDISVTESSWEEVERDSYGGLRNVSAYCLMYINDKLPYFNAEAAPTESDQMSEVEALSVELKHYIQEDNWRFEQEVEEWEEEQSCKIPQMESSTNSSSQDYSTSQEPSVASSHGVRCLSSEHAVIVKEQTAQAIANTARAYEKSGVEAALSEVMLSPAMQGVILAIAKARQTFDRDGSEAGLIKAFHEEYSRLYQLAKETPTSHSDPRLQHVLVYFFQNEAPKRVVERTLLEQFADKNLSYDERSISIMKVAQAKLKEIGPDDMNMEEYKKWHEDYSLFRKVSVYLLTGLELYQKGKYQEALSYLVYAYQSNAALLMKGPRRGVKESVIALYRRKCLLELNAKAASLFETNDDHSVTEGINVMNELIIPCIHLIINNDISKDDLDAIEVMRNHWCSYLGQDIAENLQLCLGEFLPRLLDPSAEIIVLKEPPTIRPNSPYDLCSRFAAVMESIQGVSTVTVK
Procedure, shortened: as §1

Measured: log2 ratio of Biotin-Ahx-Ub-VS probe labelling

Sequence of USP24 (Q9UPU5 whole entry): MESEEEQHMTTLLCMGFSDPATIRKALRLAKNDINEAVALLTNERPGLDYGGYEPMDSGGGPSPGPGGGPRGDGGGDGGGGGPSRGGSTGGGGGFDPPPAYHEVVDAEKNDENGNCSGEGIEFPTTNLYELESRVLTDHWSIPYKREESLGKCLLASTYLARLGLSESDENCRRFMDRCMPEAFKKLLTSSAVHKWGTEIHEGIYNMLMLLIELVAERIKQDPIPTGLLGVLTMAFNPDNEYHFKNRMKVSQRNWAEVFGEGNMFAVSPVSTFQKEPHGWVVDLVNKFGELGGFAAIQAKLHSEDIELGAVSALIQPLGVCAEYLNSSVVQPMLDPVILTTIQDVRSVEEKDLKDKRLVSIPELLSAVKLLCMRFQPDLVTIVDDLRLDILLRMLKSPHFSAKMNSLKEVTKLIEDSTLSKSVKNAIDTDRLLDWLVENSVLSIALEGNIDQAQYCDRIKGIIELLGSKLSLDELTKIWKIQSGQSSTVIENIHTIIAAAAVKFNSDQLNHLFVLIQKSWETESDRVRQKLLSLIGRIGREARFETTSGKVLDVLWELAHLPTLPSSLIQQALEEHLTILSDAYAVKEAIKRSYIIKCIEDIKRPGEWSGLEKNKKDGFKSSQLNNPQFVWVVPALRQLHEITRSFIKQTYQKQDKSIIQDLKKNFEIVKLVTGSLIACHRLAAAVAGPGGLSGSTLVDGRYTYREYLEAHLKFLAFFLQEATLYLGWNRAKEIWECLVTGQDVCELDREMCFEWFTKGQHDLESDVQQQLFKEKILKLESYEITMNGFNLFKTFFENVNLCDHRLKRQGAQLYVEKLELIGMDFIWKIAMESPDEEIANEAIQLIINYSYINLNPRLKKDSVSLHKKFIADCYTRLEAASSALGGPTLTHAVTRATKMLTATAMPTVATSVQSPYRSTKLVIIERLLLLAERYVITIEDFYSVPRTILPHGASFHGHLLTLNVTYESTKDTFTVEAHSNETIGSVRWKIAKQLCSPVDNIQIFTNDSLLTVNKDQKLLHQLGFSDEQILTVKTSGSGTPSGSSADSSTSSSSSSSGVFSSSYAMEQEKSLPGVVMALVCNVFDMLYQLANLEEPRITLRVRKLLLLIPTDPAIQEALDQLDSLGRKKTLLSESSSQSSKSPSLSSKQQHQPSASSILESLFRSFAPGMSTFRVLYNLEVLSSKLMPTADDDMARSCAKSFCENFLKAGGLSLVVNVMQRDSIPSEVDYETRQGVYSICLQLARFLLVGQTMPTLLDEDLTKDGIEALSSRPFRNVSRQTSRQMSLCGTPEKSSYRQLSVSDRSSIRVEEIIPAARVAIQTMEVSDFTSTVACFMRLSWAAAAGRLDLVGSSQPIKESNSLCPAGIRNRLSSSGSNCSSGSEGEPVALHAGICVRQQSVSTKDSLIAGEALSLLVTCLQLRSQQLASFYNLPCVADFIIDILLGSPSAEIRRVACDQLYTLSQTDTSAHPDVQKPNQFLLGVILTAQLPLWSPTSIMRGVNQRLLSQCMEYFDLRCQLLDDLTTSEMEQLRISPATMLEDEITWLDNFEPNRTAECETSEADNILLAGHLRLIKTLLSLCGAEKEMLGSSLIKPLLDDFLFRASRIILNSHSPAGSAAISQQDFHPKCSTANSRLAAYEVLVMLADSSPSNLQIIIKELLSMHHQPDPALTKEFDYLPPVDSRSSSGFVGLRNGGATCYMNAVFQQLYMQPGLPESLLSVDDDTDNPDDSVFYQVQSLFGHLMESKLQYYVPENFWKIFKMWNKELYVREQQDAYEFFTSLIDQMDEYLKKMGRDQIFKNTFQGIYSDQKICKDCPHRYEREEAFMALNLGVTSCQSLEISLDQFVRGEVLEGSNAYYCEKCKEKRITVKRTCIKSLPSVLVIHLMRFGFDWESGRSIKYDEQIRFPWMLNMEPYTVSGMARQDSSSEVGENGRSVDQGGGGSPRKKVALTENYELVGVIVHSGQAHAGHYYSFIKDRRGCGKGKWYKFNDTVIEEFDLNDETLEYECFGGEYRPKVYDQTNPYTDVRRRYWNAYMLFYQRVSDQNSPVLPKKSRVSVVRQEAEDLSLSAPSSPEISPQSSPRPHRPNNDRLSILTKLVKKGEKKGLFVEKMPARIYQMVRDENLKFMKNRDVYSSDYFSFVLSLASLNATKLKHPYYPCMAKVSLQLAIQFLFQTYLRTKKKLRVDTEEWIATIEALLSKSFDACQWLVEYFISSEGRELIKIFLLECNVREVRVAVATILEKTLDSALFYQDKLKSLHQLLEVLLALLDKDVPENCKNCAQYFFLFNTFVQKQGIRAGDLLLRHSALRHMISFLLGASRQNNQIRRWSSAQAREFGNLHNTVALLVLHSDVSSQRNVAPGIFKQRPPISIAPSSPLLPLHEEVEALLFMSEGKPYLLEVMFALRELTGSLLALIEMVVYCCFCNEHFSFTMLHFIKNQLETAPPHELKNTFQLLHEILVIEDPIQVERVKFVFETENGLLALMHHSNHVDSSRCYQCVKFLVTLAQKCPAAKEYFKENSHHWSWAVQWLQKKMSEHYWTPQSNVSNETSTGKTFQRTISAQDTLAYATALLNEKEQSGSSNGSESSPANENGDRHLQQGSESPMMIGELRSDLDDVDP

CCCn1nccc1NC(=O)CCl
inactive: [1] -0.237 | [2] 0.165 | [3] -0.693 | [4] -0.184 | [5] -0.445
